Data: ChEMBL document CHEMBL4513216, “Probing the Open Global Health Chemical Diversity Library for Multistage-Active Starting Points for Next-Generation Antimalarials” (ACS Infect Dis, 2020)
Screen size: about 69,000 compounds; about 8,600 (12%) showed an effect of 50% or more. What follows is part of a selection rich in strong results, with near analogues and random picks from the rest.

These compounds were tested on Plasmodium berghei (assay: Screen against P. berghei liver stage (PbLuc), transformed with Luciferase, at 10uM). Conditions: tested at 10 uM.
Type: functional, HepG2
In the case of CCS(=O)(=O)N1C[C@H]2CN(CC3CC3)C(=O)[C@H]2C1, the INHIBITION is reported as -12.2%.
Compound CC(=O)N1CCCn2nc(CNC(=O)N3CCCCC3)cc2C1 has an INHIBITION of 14.3%.
CC(C)(C)c1cc(=O)[nH]c(-c2ccccc2CN2CCCCCC2)n1 was tested, and the INHIBITION was -7.65%.
CCOc1ccccc1NC(=O)CN(C)Cc1ccccc1Cl was tested, and the INHIBITION was 32%.
c1ccc(CN2CCCC2)c(CNc2cncc3nnnn23)c1 gave an INHIBITION of -14.3%.
CCc1nnc(CN(C)Cc2cccc(C(=O)Nc3nccs3)c2)o1 was tested, and the INHIBITION was 70.9%.
In the case of CCCN1CCCC2(CCN(Cc3cncn3C3CCCC3)C2)C1=O (configuration not stated), the INHIBITION is reported as 21.2%.
Cc1nc(C)n(CC2CCCN(Cc3cccc(C(N)=O)c3)C2)n1 (configuration not stated) was tested, and the INHIBITION was -43.5%.
In the case of COc1ccc2c(c1)OCC(CNC(=O)c1cc[nH]c1C)C2 (configuration not stated), the INHIBITION is reported as -3.83%.
In the case of CN1CC(c2ccccc2)CC12CCN(C(=O)c1ccc(Cl)cn1)CC2 (configuration not stated), the INHIBITION is reported as 28.5%.
CN1CCN(C(=O)Cc2ccc(S(=O)(=O)C(F)F)cc2)CC1 showed an INHIBITION of 39.6%.
Compound CCS(=O)(=O)N1CCc2ccc(NC(=O)Nc3ccccc3)cc21 has an INHIBITION of 88.5%.
With CCCN1C[C@H](NC(=O)c2ccccc2F)[C@@H](c2ccc(OC)cc2)C1 the INHIBITION was 54.4%.
Cc1cccc(N2CCOC(C(=O)O)C2)c1 (configuration not stated) gave an INHIBITION of 14.7%.
In the case of CCOc1ccccc1C(N)CC(C)C (configuration not stated), the INHIBITION is reported as 30.9%.
For CN(C)C(=O)CCC[S+]([O-])Cc1ccc(F)c(F)c1 (configuration not stated), the INHIBITION was 31.5%.
In the case of Cc1nc(CN2CCc3ncnc(-c4ccc(F)cc4)c3CC2)cs1, the INHIBITION is reported as 15.4%.
For CCn1cc(C(=O)N2CCCC3(CCC(=O)N(CCC(C)C)C3)C2)cn1 (configuration not stated), the INHIBITION was -47.8%.
Work on CCc1ncc2c(n1)CN(CCCc1nc3ccccc3o1)CC2 yielded an INHIBITION of 38.5%.
OCC1CCN(Cc2cc3c(cc2Br)OCCO3)CC1 gave an INHIBITION of 34.5%.
Cc1ccc(C2CSCCN2C(=O)NCc2cccnc2)cc1 (configuration not stated) showed an INHIBITION of 4.66%.
In the case of Clc1ccc(OCCCN2CCN(c3cnccn3)CC2)cc1, the INHIBITION is reported as 54.4%.
CCNc1cc2c(nn1)CCN(C(=O)c1ccc(CNC(C)=O)o1)C2 gave an INHIBITION of -21.7%.
NCC1[C@H]2CN(Cc3ccccc3F)C[C@@H]12 (some centres not stated) was tested, and the INHIBITION was 45.7%.
In the case of O=C(c1ccoc1)N1CCC(O)(C(F)(F)F)CC1, the INHIBITION is reported as 30%.
With Cc1cc(CN2CCOC(C)(C(=O)N3CCOCC3)C2)no1 (configuration not stated) the INHIBITION was 0.301%.
Compound O=S(=O)(c1ccc(Cl)cc1)N1CCN(CCCn2ccnc2)CC1 has an INHIBITION of 76.7%.
Compound Cc1cccc(-n2ncc3c2CCCC3NCC(C)(C)CO)c1C (configuration not stated) has an INHIBITION of 58.5%.
For CC(CC#N)n1ccc(C(F)(F)F)n1 (configuration not stated), the INHIBITION was -6.3%.
For O=C(c1ccnnc1)N1CCN2C[C@H](OCc3cccnc3)C[C@H]2C1, the INHIBITION was 26.4%.
With COCCN1C[C@@H]2CC[C@H]1CN(C(=O)c1ccc(Cl)cc1)C2 the INHIBITION was 66.1%.
CS(=O)(=O)c1ccccc1NCc1ccc(Cn2ccnc2)cc1 gave an INHIBITION of 52%.
Cc1cc(N2CCOC(c3ccc(N(C)C)cn3)C2)nc(N)n1 (configuration not stated) gave an INHIBITION of -0.6%.
Cc1nn(C)c(C)c1C1CCCN1Cc1nc2ccccc2n1C (configuration not stated) showed an INHIBITION of -55.4%.
Work on CN(C(=O)c1ccc(Cl)cc1)C1CCN(c2ccccn2)CC1 yielded an INHIBITION of 3.73%.
Cc1cc(C(=O)CN2CCN(c3cnccn3)CC2)c(C)n1C(C)C showed an INHIBITION of 17.7%.
O=C(C(CNCc1ccccn1)c1ccccc1)N1CCOCC1 (configuration not stated) showed an INHIBITION of -5.32%.
For COc1cccc2c1OCC(C(=O)NCCc1nnc(N)s1)C2 (configuration not stated), the INHIBITION was 43.4%.
COc1ccc(OCC(O)CN2CCN(c3nccs3)CC2)cc1 (configuration not stated) gave an INHIBITION of 8.9%.
With Cc1ccc(C(=O)N2C[C@H](OCC3CCOCC3)[C@H]3OCCC[C@H]32)o1 the INHIBITION was -33.9%.
CCn1nc(C)c(C(=O)N2C[C@@H](CN(C)CCOC)[C@@H](CO)C2)c1C gave an INHIBITION of 20%.
O=C(O)c1cncc(Cc2cccc(F)c2)c1 gave an INHIBITION of -19.7%.
In the case of CO[C@H]1CCN(Cc2cccc(C)n2)[C@@H]2CN(Cc3cccnc3)C[C@H]12, the INHIBITION is reported as 30.1%.
Compound CC(=O)Nc1ccc(CNc2ccn(Cc3ccccc3)n2)cc1 has an INHIBITION of -51.8%.
Cc1nn(C)c2c(NCc3ccccc3F)nc(C3CC3)nc12 showed an INHIBITION of 75.1%.
CCn1ccnc1CN1CCN(Cc2cnc(C)cn2)CC1C (configuration not stated) was tested, and the INHIBITION was 13.2%.
For CS(=O)(=O)N1CCCC12CCN(Cc1nccs1)CC2, the INHIBITION was 28.2%.
In the case of NC(=O)Cn1c(CO)cnc1SCC(=O)NCc1ccccc1Cl, the INHIBITION is reported as -20.8%.
CCNC(=O)CNC(=O)c1nc(C2CC2)n(-c2ccccc2Cl)n1 showed an INHIBITION of -37.6%.
Compound Cc1ccc(N2CCC(c3cc(Cc4ccccc4)n[nH]3)CC2)nn1 has an INHIBITION of 20.9%.
With Cc1ccc2c(n1)N(Cc1csc(C)n1)CCN(C1CCOC1)C2 (configuration not stated) the INHIBITION was 28.2%.
Work on c1cnn(CC2CN(c3ncnc4ccsc34)CCO2)c1 (configuration not stated) yielded an INHIBITION of 62.4%.
For CN(C)c1cc(CNC(=O)Nc2ccc(C#N)cc2)ccn1, the INHIBITION was 22.1%.
For COc1cccc(CN2CCCCCC2c2cccc(F)c2)c1O (configuration not stated), the INHIBITION was -0.29%.
In the case of Cn1ccnc1Sc1ncc(C(=O)N2CCCCC2)cc1Cl, the INHIBITION is reported as 27.6%.
CCc1nc(C)c(C(=O)NCCNc2cnccn2)s1 was tested, and the INHIBITION was 4.88%.
Compound O=C1COC2(CCN(CC3CC3)CC2)CN1c1ccccc1 has an INHIBITION of 36.8%.
CCOc1cc(CN(C)CCC(=O)OC)ccc1OC(F)F gave an INHIBITION of 54.5%.
In the case of COc1c(C)cnc(CN2CCC(N(C)C(=O)C3CC3)CC2)c1C, the INHIBITION is reported as -2.19%.
Cc1ccsc1C(=O)NCc1ccnc(C2CCCOC2)n1 (configuration not stated) showed an INHIBITION of 5.1%.
Work on CCN1CCCC1CN(Cc1ccon1)CC1CCN(CCOC)CC1 (configuration not stated) yielded an INHIBITION of 81.2%.
With COCC(=O)NC(Cc1cc(N(C)C)nc(C2CC2)n1)c1ccccc1 (configuration not stated) the INHIBITION was 51.4%.
With CCc1ocnc1C(=O)N1CCCC1c1noc(C)n1 (configuration not stated) the INHIBITION was 5.07%.
For CCN(C)c1ncnc2c1CCN(C(=O)c1ccsc1)CC2, the INHIBITION was 14.9%.
Cc1ccccc1CN1C[C@@H](C(=O)N2CCCCO2)C[C@H]2OCC[C@H]21 was tested, and the INHIBITION was 42.7%.
Cn1cc(-c2cc(C(F)(F)F)n(CCCN)n2)cn1 showed an INHIBITION of 21.9%.
For COc1cccc([C@@H]2CCN(Cc3ccc4ccccc4n3)C[C@H]2O)c1, the INHIBITION was -18.4%.
O=C(c1ccncc1)N1CCCn2c(CN3CCCC3)nnc2C1 showed an INHIBITION of 35.7%.
Cc1ccc2c(n1)N(CC1CC1)CCN(Cc1cnn(C)c1)C2 was tested, and the INHIBITION was 55.4%.
For Cn1cc(C(O)CNC(=O)Nc2cc(F)ccc2-n2cccn2)cn1 (configuration not stated), the INHIBITION was 23.4%.
In the case of O=C1NC2(CCN(C/C=C/c3ccccc3)CC2)CC1c1ccccc1 (configuration not stated), the INHIBITION is reported as 63.8%.
CCOC(=O)N1CCC(n2cc3[nH]cccc-3c2=O)CC1 was tested, and the INHIBITION was 9.63%.
Work on CCc1ccc(C(=O)N2CCCC(n3nc(C)nc3C)C2)o1 (configuration not stated) yielded an INHIBITION of 33.73%.
In the case of CCC[C@H]1CN(c2cncc(C(=O)N3CCCCC3)n2)C[C@@H]1N(C)C, the INHIBITION is reported as -12.2%.
For Cc1cc(N(C)C)nc(C2(C)CCCN2C(=O)c2cnccn2)n1 (configuration not stated), the INHIBITION was 16.5%.
Compound c1cnc(NC2COC3(CCN(Cc4nccs4)CC3)C2)cn1 (configuration not stated) has an INHIBITION of 42.7%.
COc1ccc(-c2nc(CN3CC(n4cccn4)C3)no2)cc1 gave an INHIBITION of 25.8%.
With COc1cccc(CNC(=O)N2CCN3CCNC(=O)C3C2)c1 (configuration not stated) the INHIBITION was 15.2%.
Compound CN(C)c1ncc(-c2cncnc2)c(C2CNCCO2)n1 (configuration not stated) has an INHIBITION of 20.6%.
COc1ccc(Cl)cc1-n1nc(C2CCCC2)nc1Cn1cnnn1 showed an INHIBITION of 70.4%.
Work on Cc1nn(C)c(Cl)c1C1CCCN1C(=O)c1ccc(N(C)C)nn1 (configuration not stated) yielded an INHIBITION of 53.8%.
For Cc1cccc(CN2CCOC3(COCCN(CCN(C)C)C3)C2)n1 (configuration not stated), the INHIBITION was 48.4%.
With O=C(Nc1nncs1)N1CCC(CCc2ccc(O)cc2)CC1 the INHIBITION was 12.5%.
For c1cnn([C@@H]2CN(Cc3nccs3)[C@@H]3CCCO[C@@H]32)c1, the INHIBITION was 63.5%.
Cc1ccc(C2CCCN2S(=O)(=O)N(C)Cc2nccn2C)o1 (configuration not stated) was tested, and the INHIBITION was 40.8%.
O=C1CC(c2cccnc2)C2(CCN(C(=O)c3ccncc3)CC2)N1 (configuration not stated) showed an INHIBITION of 33.5%.
With CCN1CCN(C2CCN(Cc3nc(-c4ccoc4)no3)CC2)C1=O the INHIBITION was 26.3%.
Cc1[nH]ccc1C(=O)N1C[C@@H]2CC[C@H]1CN(S(=O)(=O)N(C)C)C2 gave an INHIBITION of 21.5%.
OCCOCc1n[nH]c2c1CN(Cc1ccco1)C2 was tested, and the INHIBITION was 23.3%.
Compound CN(CCc1ccccc1)Cc1cc(C(=O)N2CCN(C)C(=O)C2)no1 has an INHIBITION of -13.2%.
Compound CCN(CC)C(=O)[C@@H]1C[C@H](n2cc(-c3cccc(OC)c3)nn2)CN1 has an INHIBITION of 16.9%.
Cc1nnn2c1COC(CNCc1nccs1)C2 (configuration not stated) was tested, and the INHIBITION was -3.24%.
With Cn1nnc2c1CCN(CC1CC1)C2COCC1CC1 (configuration not stated) the INHIBITION was 38.5%.
With NC(=O)N1CCCN(CCc2nc(-c3cccc(Cl)c3)no2)CC1 the INHIBITION was 2.22%.
With Cc1ccc(-c2noc(CN3CCOC(CN(C)C)C3)n2)cc1F (configuration not stated) the INHIBITION was 62.3%.
With COc1ccccc1CN1CCC2(CC1)CC(Oc1ccccn1)CO2 (configuration not stated) the INHIBITION was 14.2%.
Cc1cccc(C)c1Nc1noc2c1CN(C(=O)c1cn(C)cn1)CC2 gave an INHIBITION of 25.4%.
With COc1ccc(C(=O)O)cc1-c1cccc2c1CCNC2 the INHIBITION was 21.2%.
With CCN(CC)c1ncnc2c(C)nn(CC)c12 the INHIBITION was 35.4%.
For COc1ccc(C)nc1NC(=O)Cc1c(C)nn(C)c1C, the INHIBITION was 41.6%.
CCc1nccn1CCC(=O)N1C[C@@H]2CC[C@H]1CN(C(=O)N(C)C)C2 was tested, and the INHIBITION was 50.2%.
For O=C(N[C@@H]1CN(C2CCCC2)C[C@@H]2CCCO[C@@H]21)c1cnccn1, the INHIBITION was -45.5%.
In the case of CC(=O)N1CCCN(C(=O)c2ccc(Cn3ccccc3=O)o2)CC1, the INHIBITION is reported as 19.45%.
Cc1cc(NC(=O)CO)nn1-c1ccc(Cl)cc1Cl was tested, and the INHIBITION was 19.8%.
Cc1cc(C2CCCCCN2Cc2cn(C)nc2C)no1 (configuration not stated) showed an INHIBITION of 6.32%.
CC(C)Oc1cccc(CNC(Cc2ccsc2)c2nccs2)c1 (configuration not stated) showed an INHIBITION of 44.3%.
CN1C[C@H]2CC[C@@H](C1)N(Cc1ccccc1OCCN1CCOCC1)C2 gave an INHIBITION of -154%.
